The inhibition is the drop in the measured response relative to a control, in per cent.

About 530 (0.24%) of roughly 220,000 compounds were called active. Only a selection was taken, and actives are over-represented in it overall. Results with a measured potency or affinity are listed apart. Values without a mark were called inactive. Rule as the data show it: active = inhibition above about 13%; inconclusive = no clear call, values can overlap the other calls; inactive = below that.

This note sets out measurements from PubChem BioAssay AID1376 (SRMLSC, 2008).

Bifunctional protein GlmU (Mycobacterium tuberculosis (strain ATCC 25618 / H37Rv)), sequence (P9WMN3 whole entry, looked up): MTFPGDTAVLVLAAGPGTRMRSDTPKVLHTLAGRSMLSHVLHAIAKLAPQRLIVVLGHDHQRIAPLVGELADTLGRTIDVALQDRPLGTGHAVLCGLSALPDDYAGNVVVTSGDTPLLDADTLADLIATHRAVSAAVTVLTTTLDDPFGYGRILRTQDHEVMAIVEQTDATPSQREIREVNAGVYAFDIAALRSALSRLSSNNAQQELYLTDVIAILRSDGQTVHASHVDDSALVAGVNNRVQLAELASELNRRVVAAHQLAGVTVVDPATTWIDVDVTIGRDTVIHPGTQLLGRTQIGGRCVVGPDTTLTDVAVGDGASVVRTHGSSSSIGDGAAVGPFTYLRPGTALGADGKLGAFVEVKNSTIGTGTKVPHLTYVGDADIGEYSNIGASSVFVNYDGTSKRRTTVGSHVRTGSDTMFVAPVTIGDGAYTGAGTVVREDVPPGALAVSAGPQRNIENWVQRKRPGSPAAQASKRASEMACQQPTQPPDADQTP

This assay has as its target Bifunctional protein GlmU (Mycobacterium tuberculosis (strain ATCC 25618 / H37Rv)) (UniProt P9WMN3). The experiment in a line: inhibition of mycobacterial GlmU enzyme – biochemical, glucosamine-1-phosphate acetyltransferase (AID 1376).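 Also: 0% = complete reaction with vehicle and 100% = reaction without substrate.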 The settings on record: M. tuberculosis GlmU acetyltransferase enzyme assay; stronger effect = higher value;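 tested at 30 µM in the primary screen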.
On to `CCOc1ccccc1/C=N/NC(=O)CNC(=O)c1ccc(S(=O)(=O)N2CCOCC2)cc1`, for which the inhibition was 0.48%.

Turning to `COC(=O)C1NN=C(C(=O)c2ccccc2)C1c1ccccc1` (centres undefined), the inhibition was -3.17%.

Turning to `CC(=O)Nc1ccc(NC(=O)COC(=O)[C@@H](NC(=O)c2ccc(F)cc2)C(C)C)cc1`, the inhibition is -1.53%.

Take `CCS(=O)(=O)N1Cc2ccccc2CC1C(=O)Nc1nc(C)cs1` (centres undefined): the inhibition was -3.38%.

In the case of `CC(c1ccccc1)N1CC(C(=O)N2CCN(c3ccccc3)CC2)CC1=O` (centres undefined), the inhibition was -1.56%.

Take `O=c1[nH]c(=O)n(-c2cccc3ccccc23)c(O)c1/C=N/N1CCCCC1c1cccnc1` (centres undefined): the inhibition was -5.46%.

With `O=C(O)c1cccc(Cn2c(Cl)c(/C=N/NC(=O)c3ccccc3O)sc2=O)c1`, the inhibition is 5.34%.

For the compound `Cc1[nH]c(=O)[nH]c(=O)c1/C=N/NC(=O)[C@@H](NC(=O)OC(C)(C)C)C(C)C`, the inhibition was -0.37%.

`O=C(CN1C(=O)S/C(=C\c2ccccc2)C1=O)NNC(=O)c1ccccc1O`: the inhibition is 6.78%.

For the compound `Cc1csc(SC(C)C(=O)Nc2ccc(S(=O)(=O)N3CCCC3)cc2)n1` (centres undefined), the inhibition is -1.61%.

Regarding `COc1ccc(CN2C(=O)NC(=O)/C(=C/c3ccc([N+](=O)[O-])o3)C2=O)cc1`, the inhibition is 19.9% (active).

Regarding `Cc1nn(C(=O)Cn2ccc([N+](=O)[O-])n2)c(C)c1Br`, the inhibition is 17.6% (active).

Regarding `Cc1cc(C)c(S(=O)(=O)Nn2cnnc2)c(C)c1`, the inhibition is -3.71%.

With `Cn1c2ccccc2c2cc(C(=O)N3CCOCC3)sc21`, the inhibition is 5.13%.

Turning to `O=C1N=c2ccccc2=C1c1sc(Nc2ccc(O)cc2)nc1O`, the inhibition was 6.45%.

With `Cc1cccc(NC(=O)C2CCCC2)c1`, the inhibition was 13.7% (active).

As to `Cc1cccc(N=C2NC(=O)/C(=C/C=C/c3ccco3)S2)c1`, the inhibition was 13.5% (active).

As for `CCN(CC)CCC/C(=N\O)C(O)(c1ccccc1)c1ccccc1`, the inhibition was -1.2%.

With `CCOc1ccc(-c2cc3cc(OC)c(OC)cc3c(C)n2)cc1`, the inhibition was -1.9%.

In the case of `COc1ccc(CN(CC2CCC(C(=O)O)CC2)C(=S)Nc2ccc(C)c(Cl)c2)cc1` (centres undefined), the inhibition was 5.02%.

For the compound `CCOC(=O)C1=C(N)N(c2ccccc2)C(=O)C1`, the inhibition is 1.91%.

Turning to `Cc1ccc(S(=O)(=O)N(C)C)cc1NC(=S)NC(=O)C12CC3CC(CC(C3)C1)C2`, the inhibition is -3.56%.

For `Cc1c(O)c2ccccc2oc1=O`, the inhibition is 1.82%.

For `O=C1N=c2ccc(Br)cc2=C1c1sc(=S)n(NS(=O)(=O)c2ccccc2)c1O`, the inhibition was 13.8% (active).

As for `Cc1ccc(-c2nnn(CC(=O)N(Cc3ccco3)C(C(=O)NC(C)(C)C)c3cccs3)n2)o1` (centres undefined), the inhibition was 1.32%.

Turning to `CCOC(=O)C1=C2N(C)c3ccccc3N2CCC1=O`, the inhibition was 0.79%.

Consider `NS(=O)(=O)c1ccc(CCNC(=O)CCCC2=NS(=O)(=O)c3ccccc3N2)cc1`, for which the inhibition is 2.45%.

As to `Cc1c(C(=O)NCc2cccnc2)sc2ncn(CC(=O)N3CCCCC3C)c(=O)c12` (centres undefined), the inhibition was -7.32%.

Take `COc1ccccc1NC(=O)N1CCC(c2nnc(SCC(N)=O)n2C)CC1`: the inhibition was 5.75%.
